Measurements from PubChem BioAssay AID624330 (Southern Research Specialized Biocontainment Screening …, 2012).
Out of some 340,000 compounds screened, about 2,100 (0.62%) were called active.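 The calls were made as follows: active = first-screen hits whose inhibition reached a set limit at any dose in the follow-up dose series; inconclusive = inhibition above the set first-screen limit but never retested; inactive = the rest.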 These entries were drawn from the full list. Measured potencies and affinities stand elsewhere.

Molecular target: Rac GTPase-activating protein 1 (Homo sapiens) (UniProt Q9H0H5)
Sequence (Q9H0H5 whole entry, looked up): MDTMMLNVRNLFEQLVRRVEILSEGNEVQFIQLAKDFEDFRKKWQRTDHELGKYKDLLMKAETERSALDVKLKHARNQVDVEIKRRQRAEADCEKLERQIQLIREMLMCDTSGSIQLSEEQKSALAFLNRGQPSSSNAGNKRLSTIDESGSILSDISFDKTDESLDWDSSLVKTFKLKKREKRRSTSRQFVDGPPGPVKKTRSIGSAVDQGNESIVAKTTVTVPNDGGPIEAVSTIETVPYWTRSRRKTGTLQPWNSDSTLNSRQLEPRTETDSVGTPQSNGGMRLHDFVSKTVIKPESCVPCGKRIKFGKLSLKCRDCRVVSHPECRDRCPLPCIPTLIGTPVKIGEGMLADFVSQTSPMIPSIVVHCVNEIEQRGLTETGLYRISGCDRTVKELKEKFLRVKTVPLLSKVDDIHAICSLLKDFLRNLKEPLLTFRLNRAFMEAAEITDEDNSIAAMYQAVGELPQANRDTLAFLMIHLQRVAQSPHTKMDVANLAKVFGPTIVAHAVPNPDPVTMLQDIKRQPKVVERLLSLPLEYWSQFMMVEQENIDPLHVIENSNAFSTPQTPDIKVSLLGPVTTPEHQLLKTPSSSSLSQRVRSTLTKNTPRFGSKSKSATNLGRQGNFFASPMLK
Assay: MgcRacGAP GTPase-activating activity inhibitors, confirmation, biochemical, ADP Hunter fluorescence, primary and confirmatory (AID 624330);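 also: fluorescence reports GDP produced by GAP-driven GTP hydrolysis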
Details: MgcRacGAP-stimulated Rac1 GTP hydrolysis, at 30 µM, stronger effect = higher value, GST-tagged Rac1 F28L mutant substrate

inhibition, inactive:
CCCCc1ccc(NC(=S)NCCc2ccc(F)cc2)cc1 -17.2%
CCOc1ccc(-n2c(-c3ccco3)nc3c(cnn3-c3ccc(C)cc3)c2=O)cc1 2.66%
COc1ccc(/C=N/NC(=O)CN(Cc2ccccc2)S(=O)(=O)c2ccc3c(c2)OCCO3)cc1 7.2%
O=C(CN(Cc1ccco1)S(=O)(=O)c1ccccc1)N/N=C/c1cccc(O)c1 8.45%
O=C(CN(Cc1ccco1)S(=O)(=O)c1ccccc1)N/N=C/c1ccccc1C(=O)O 8.11%
Cc1ccc(/C=N/NC(=O)CN(Cc2ccccc2)S(=O)(=O)c2ccc3c(c2)OCCO3)cc1 2.63%
CN(C)CCCN=Cc1c(-c2ccccc2)[nH]n(-c2nc3ccccc3s2)c1=O 20.7%
O=C(NCc1ccc2c(c1)OCO2)Nc1cccc(Cl)c1 11.9%
COc1ccc(-c2nc3c(Br)c(N)c(Br)cc3o2)cc1 -0.217%
Nc1cccc(O)c1 18.5%
O=C(Oc1ccc2ccc(O)cc2c1)c1ccccc1Cl 18.6%
Clc1ccc2nc3ccccc3cc2c1 2.87%
Nc1ccc2cc3ccccc3cc2c1 17.6%
CCc1ccc(NC(=O)CSc2nc3ccccc3nc2N2CCCCC2)cc1 6.49%
O=C(Cc1ccc(Cl)cc1)c1ccc(O)cc1 9.32%
O=C(Cc1c(F)cccc1Cl)c1ccc(O)cc1O -1.08%
O=C(Cc1ccc(Cl)cc1)NNc1c(F)c(F)cc(F)c1F 5.43%
Oc1ccc(/C=N/n2cnn(Cc3ccccc3Cl)c2=S)c(O)c1 8.66%
CCN1C(=O)C(C(=O)c2ccccc2)SC1=S (stereo not drawn) 2.79%
CSc1ncnc2c1ncn2CCCN1CCN(Cc2cccc3ccccc23)CC1 18.8%
CC(=O)Nc1ccc(C(=O)OCC(=O)c2ccc(C)c([N+](=O)[O-])c2)cc1 -0.02%
O=C(Oc1ccccc1C(=O)Nc1ccccc1)c1ccc(Br)c([N+](=O)[O-])c1 14.5%
O=C(c1ccc2snnc2c1)N1CCSCC1 12.5%
COc1cc(/C=N/S(=O)(=O)c2ccccc2)cc(OC)c1O 9.73%
COc1ccc(OC)c(/C=N/N(C)c2ccccc2)c1 19.4%
CN(/N=C/c1cc(Br)cc(Br)c1O)c1ccccc1 5.13%
CCOc1ccc(/C=N/N(C)c2ccccc2)cc1OC 8.29%
COc1ccc(/C=N/N(c2ccccc2)c2ccccc2)cc1O 10.2%
COc1cc(/C=N/N(c2ccccc2)c2ccccc2)ccc1O 21%
Cc1ccc(C(=O)N2CC=C(c3ccccc3)CC2)s1 -2.79%
CCCCN(C(=O)Nc1ccc(Cl)cc1)C1CCN(C(C)=O)CC1 12.3%
Cc1cc(NC(=O)c2ccc([N+](=O)[O-])cc2Cl)ccc1NC(=O)c1ccco1 5.16%
C=CCc1cccc(/C=N/c2ncccc2O)c1O 15.7%
Oc1ccccc1C=Nc1cccc2ccccc12 12.9%
Cc1cccc(N=Cc2ccccc2O)c1C 6.78%
C=CCc1cccc(C=Nc2ccc(Br)cc2)c1O 2.02%
Cc1ccccc1N=Cc1cccc(O)c1O 12.1%
Cc1ccc(N=Cc2cccc(O)c2O)c(C)c1 27.7%
COc1ccc(COCC(O)CN2CCC(CN3C(=O)c4cccc5cccc(c45)C3=O)CC2)cc1OC (stereo not drawn) 5.74%
O=C(c1cc(=O)c2ccccc2o1)N1CCCc2ccccc21 4.48%
O=C(O)CCCC(=O)Nc1nc2n(n1)C(c1ccc(F)cc1)CC(c1ccc(Cl)cc1)N2 (stereo not drawn) -3.19%
Brc1ccc(CSc2nccn2-c2ccccc2)cc1 -2.52%
CCOc1ccc(-c2nnc(-c3ccccc3)n2-c2ccccc2)cc1 1.23%
CCOc1ccc(S(=O)(=O)NCCC(=O)OCC(=O)N2CC(=O)Nc3ccccc32)cc1 2.23%
CCN(CC)S(=O)(=O)c1ccc(Cl)c(NC(=O)COC(=O)c2cc(-c3ccccc3Cl)nc3ccccc23)c1 5.1%
CC(C)N(Cc1nccn1C)C(=O)c1ccc2oc(CCCc3ccccc3)nc2c1 -4.5%
COc1ccc(NC(=O)Nc2ccc(OC)cc2)cc1 4.31%
Cc1oc(-c2ccccc2)cc1C(=O)Nc1ccccc1 19.3%
COc1ccc(NC(=O)c2cc(-c3ccccc3)oc2C)cc1 8.42%
COc1cc(OC)c(C(=O)Nc2ccncc2)cc1OC 6.31%
COc1ccc(NC(=S)c2ccc(N(C)C)cc2)cc1 6.87%
COc1cc(C(=O)Nc2ccc(N(C)C)cc2)c([N+](=O)[O-])cc1OC 19.1%
CCOc1ccccc1C(=O)NCC(=O)NCC(C)(C)N1CCOCC1 3.54%
O=C(C1COc2ccccc2O1)N1CCN(c2nc3c(F)cc(F)cc3s2)CC1 (stereo not drawn) 1.62%
CCOC(=O)C1CCCN(S(=O)(=O)c2c(C)c(C)cc(C)c2C)C1 (stereo not drawn) 3.51%
COC(=O)C1=C(C(=O)c2ccccc2)C(c2cccs2)n2nnnc2N1 (stereo not drawn) 12.1%
CCN(c1ccccc1)S(=O)(=O)c1cccc(C(=O)Nc2cccc(C)n2)c1 16.5%
CCC1CCCCN1C(=O)CSc1nc(N)cc(=O)[nH]1 (stereo not drawn) 9.52%
COc1ccc(Cl)cc1NCCC(O)c1ccc(F)cc1 (stereo not drawn) 10.5%
COc1ccc(C(O)CNc2ccc(C)cc2)cc1 (stereo not drawn) 12.6%
Cc1cccc(NC(=O)c2ccc(COc3ccccc3)o2)n1 -1.27%
CC(C)(CC(=O)OCC(=O)Nc1ccccc1F)CC1=NS(=O)(=O)c2ccccc2N1 8.87%
CCOC(=O)C1(CC2CCCCO2)CCN(C(=O)Nc2ccc(C)c(C)c2)CC1 (stereo not drawn) 8.55%
